Screens deposited in PubChem BioAssay by National Center for Advancing Translational Sciences (NCATS).
Only some compounds are listed: those with a hit (about 2.6% of all), similar ones and a draw of the others.
HEK293 tox – cytotoxicity counter-screen for GLP-1 receptor inverse agonists; hit rate 0.13% among 410,000; AID 624418; Potency, µM (highest dose often 38.3 µM), without a hit: at the top dose activity change, negative = inhibition, usual class: inhibitors; HEK293 cAMP-luciferase reporter cells, luminescence, 24 h;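 also: loss of luciferase light is scored as toxicity; % is scaled to controls: 0 for no effect and ±100 for the full control effect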
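Cells in DMEM/10% Nu serum/1% pen-strep, 1536-well format. Pre-incubated 12 h, dosed with 23 nL compound, incubated a further 24 h. Luciferase detection, 12 min at room temp, luminescence.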
GLP1R inv ag – acts as inverse agonist at human GLP-1 receptor; AID 624417; Potency, µM (doses to about 38.3 µM), for the others: at the highest dose activity change, negative = inhibition, hits mostly inhibitors; P43220; HEK293 GLP-1R CRE-luciferase, luminescence, 24 h; GLP-1R form is constitutively active; hit rate 1.6% among 410,000; also: % is scaled to controls: 0 for no effect and ±100 for the full control effect; nearly all actives have a fitted effect of over 55% in size
Target sequence (P43220 whole entry, looked up): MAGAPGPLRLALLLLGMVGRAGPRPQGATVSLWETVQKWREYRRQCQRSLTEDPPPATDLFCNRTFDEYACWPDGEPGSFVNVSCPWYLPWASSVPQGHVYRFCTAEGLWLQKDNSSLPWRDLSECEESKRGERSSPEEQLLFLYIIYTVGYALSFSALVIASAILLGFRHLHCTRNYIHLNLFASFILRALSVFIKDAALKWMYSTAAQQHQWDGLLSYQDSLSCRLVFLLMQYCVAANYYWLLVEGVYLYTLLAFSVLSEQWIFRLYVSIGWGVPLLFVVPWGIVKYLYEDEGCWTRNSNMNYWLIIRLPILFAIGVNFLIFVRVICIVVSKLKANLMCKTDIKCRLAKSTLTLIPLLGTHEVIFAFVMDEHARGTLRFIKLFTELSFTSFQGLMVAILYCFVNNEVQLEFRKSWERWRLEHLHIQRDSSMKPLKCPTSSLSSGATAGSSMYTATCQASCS
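HEK293 cells stably co-expressing a cAMP-responsive luciferase reporter and constitutively active GLP-1R were seeded, incubated 12 h, then exposed to compounds for 24 h at 37 C. Luminescence was read 12 min after detection reagent; inverse agonists lower signal.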
BRCA1 expr act – BRCA1 expression activation. AID 624202. Potency, µM (doses to about 46.1 µM), for inactives: at the highest dose activation, actives largely listed as activators. hit rate 1.1% among 380,000. MCF7-BRCA1-FFLuc reporter, luminescence, 48 h; response scale: scaled: vehicle 0%, 10 µM genistein 100%; also: nearly all actives have a fitted effect of over 80% in size
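Using MCF7 cells harboring a BRCA1 firefly luciferase reporter, plated 2 h before compound pinning, the screen measured luminescence after 48 h incubation. Responses were normalized to DMSO and 10 microM genistein, then fitted for concentration-effect.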
GLP-1R agonist – GLP-1 receptor (human) agonism. P43220. Potency, µM (highest dose often 45.6 µM), for the others: at the highest dose activation, most hits filed as activators. hit rate 0.007% among 380,000. AID 624172. HEK293 GLP-1R CRE-luciferase, luminescence, 4-6 h; cells express a hypersensitive GLP-1R form; also: % of control where 0% means no effect
An asterisk follows results filed as active; [ ] = dose if it differs, or a comment. Calls follow the shape of the dose curve; as a rule, active = well fitted curve in the direction sought with a large enough effect; inconclusive = small, poorly fitted or top-dose-only effect, or another doubt; inactive = no such curve, though single readings can be large; an effect the other way counts as inactive or inconclusive. Potency is read from the fitted curve at half-maximal effect.

`Cc1ccc2c(CC(=O)Nc3ccc(S(=O)(=O)N4CCCCC4)cc3)coc2c1` gave HEK293 tox -4% and GLP1R inv ag inconclusive.
c1ccc(NC2=Nc3ccccc3CS2)cc1 was read as HEK293 tox 2%, GLP1R inv ag 14%, BRCA1 expr act 3.5µM* and GLP-1R agonist -9%.
`CCCCNC(=S)N1CCN(c2nc3ccccc3s2)CC1` gave HEK293 tox -1%, GLP1R inv ag inconclusive, BRCA1 expr act -1% and GLP-1R agonist 6%.
For CN1CCc2c(sc3c2C(=O)NC(c2cn(Cc4ccccc4)c4ccccc24)N3)C1 (centres undefined) the results were HEK293 tox 163%, GLP1R inv ag 4µM*, BRCA1 expr act -54% and GLP-1R agonist -3%.
COc1cccc(N2CCN(S(=O)(=O)c3ccc(-c4ccno4)cc3OC)CC2)c1 was read as HEK293 tox 9% and GLP1R inv ag 4%.
For Cc1ccc(Cn2ccc(NC(=O)c3noc4c3CCCC4)n2)cc1 the results were HEK293 tox -13%, GLP1R inv ag 6%, BRCA1 expr act 5.6µM* and GLP-1R agonist -15%.
`O=C(Nc1ccccc1)N(Cc1ccccc1)CC(O)C(F)(F)F` (centres undefined) gave HEK293 tox -19%, GLP1R inv ag -2%, BRCA1 expr act -4% and GLP-1R agonist -7%.
Screening CCOc1ccc(NC(=S)N(Cc2ccc(Cl)cc2)Cc2ccco2)cc1 returned HEK293 tox -17%, GLP1R inv ag 11µM*, BRCA1 expr act -32% and GLP-1R agonist -3%.
COc1ccc(N2CCN(c3ncnc4scc(-c5ccccc5)c34)CC2)cc1 was read as HEK293 tox -7%, GLP1R inv ag 6.3µM*, BRCA1 expr act -73% and GLP-1R agonist 12%.
For CCOc1ccc(-c2nonc2NC(=O)c2oc3cc(C)c(C)cc3c2C)cc1OCC the results were HEK293 tox -2% and GLP1R inv ag 13%.
CC(C)(CN1CCNCC1)NS(=O)(=O)c1ccc(Cl)cc1 was read as HEK293 tox inconclusive, GLP1R inv ag 2µM*, BRCA1 expr act -30% and GLP-1R agonist 14%.
Screening CCOC(=O)c1c(C)n(-c2ccc(OC)cc2)c2ccc(OC(=O)COc3ccccc3)cc12 returned HEK293 tox -8% and GLP1R inv ag -4%.
`CC(Nc1oc(-c2ccc(COc3ccccc3)o2)nc1C#N)c1ccccc1` (centres undefined) gave HEK293 tox -20% and GLP1R inv ag -31%.
For COc1cccc(NC(=O)CSc2nc3c(oc4ccccc43)c(=O)n2Cc2ccco2)c1 the results were HEK293 tox -8%, GLP1R inv ag -21% and BRCA1 expr act -21%.
For COc1ccc(N(CC(=O)Nc2ccc(OC)c(Cl)c2)S(=O)(=O)c2c(C)noc2C)cc1 the results were HEK293 tox 3%, GLP1R inv ag 1%, BRCA1 expr act -37% and GLP-1R agonist 8%.
O=C(c1ccc(N2CCCC2)c([N+](=O)[O-])c1)N1CCN(S(=O)(=O)c2ccc(Cl)cc2)CC1 was read as HEK293 tox -10%, GLP1R inv ag 10µM*, BRCA1 expr act -41% and GLP-1R agonist -10%.
O=[N+]([O-])c1ccc(CN2CCOCCOCCN(Cc3ccc([N+](=O)[O-])cc3)CCOCC2)cc1 was read as HEK293 tox 5%, GLP1R inv ag 10µM*, BRCA1 expr act -39% and GLP-1R agonist 11%.
COc1cccc(CNC(=O)CCC(=O)N2CC(C)Sc3ccccc32)c1 (centres undefined) was read as HEK293 tox 7% and GLP1R inv ag -30%.
`O[C@H]1CN(CC2CCCCC2)[C@@H](c2ccc(Cl)cc2)C[C@@H]1n1cc(C2CC2)nn1` gave HEK293 tox inconclusive, GLP1R inv ag inconclusive, BRCA1 expr act -64% and GLP-1R agonist -1%.
Screening COC(=O)c1ccc(COc2ccc(C)cc2[N+](=O)[O-])o1 returned HEK293 tox 13%, GLP1R inv ag 7%, BRCA1 expr act 5.6µM* and GLP-1R agonist 13%.
`CCOc1ccc(NC(=O)c2ccc(F)cc2F)cc1` gave HEK293 tox -1%, GLP1R inv ag 15%, BRCA1 expr act 11µM* and GLP-1R agonist -1%.
For Cc1ccc(C)c(OCc2cc(C(=O)N3CC[C@@H]4CCCC[C@H]4C3)no2)c1 the results were HEK293 tox 7%, GLP1R inv ag 11µM*, BRCA1 expr act inconclusive and GLP-1R agonist 2%.
For CCOc1ccc(CNS(=O)(=O)c2ccc3c(c2)CCCN3C(C)=O)cc1OC the results were HEK293 tox 9% and GLP1R inv ag 15%.
O=C(Cc1coc2cc3c(cc12)CCC3)NCC1(N2CCCCC2)CCCCC1 was read as HEK293 tox inconclusive, GLP1R inv ag 10µM*, BRCA1 expr act -40% and GLP-1R agonist 9%.
For CCOC(=O)c1cc(-c2ccc(F)cc2)n(CCC(=O)Nc2ccccc2OC)c1C the results were HEK293 tox -3% and GLP1R inv ag 10µM*.
`COCCNC(=O)C1(C)CCCN(C(=O)c2ccc(C(=O)OC)cc2)C1` (centres undefined) gave HEK293 tox 1%, GLP1R inv ag 18%, BRCA1 expr act 0% and GLP-1R agonist 2%.
CCc1ccc(OCCn2c(CCNC(=O)C3CCCCC3)nc3ccccc32)cc1 was read as BRCA1 expr act -41%.
O=C(Nc1nccs1)c1cccnc1 was read as HEK293 tox -6%, GLP1R inv ag 8%, BRCA1 expr act -13% and GLP-1R agonist -8%.
`COc1cccc(NC(=O)Nc2ccccc2Br)c1` gave HEK293 tox -6%, GLP1R inv ag inconclusive, BRCA1 expr act 10µM* and GLP-1R agonist 22%.
Screening CC(C)(C)NC(=O)C(c1ccc(-c2ccccc2)cc1)n1c(=O)c(-c2cc3ccccc3[nH]2)nc2ccccc21 (centres undefined) returned HEK293 tox 493% and GLP1R inv ag inconclusive.
For Cc1ccc(-c2noc(C3CCCCC3)n2)cc1 the results were HEK293 tox 0%, GLP1R inv ag 17%, BRCA1 expr act 10µM* and GLP-1R agonist -12%.
For O=C(CCc1ccccc1)NNC(=O)c1ccccc1Cl the results were HEK293 tox 18%, GLP1R inv ag 25%, BRCA1 expr act -23% and GLP-1R agonist -4%.
Screening CC(NC(=O)c1ccc(Br)cc1)c1ccc2c(c1)CCCC2 (centres undefined) returned HEK293 tox -2%, GLP1R inv ag 10µM*, BRCA1 expr act -14% and GLP-1R agonist 2%.
`O=C(C(=O)N1CCC(Cc2ccccc2)CC1)c1cccs1` gave HEK293 tox 18% and GLP1R inv ag inconclusive.
`CCCCNC(=O)COC(=O)c1c2c(nc3ccccc13)/C(=C\c1cccs1)CC2` gave HEK293 tox inactive, GLP1R inv ag 6.3µM*, BRCA1 expr act -73% and GLP-1R agonist 13%.
O=C1c2ccccc2-n2c1nc1ccccc1c2=O was read as HEK293 tox 3%, GLP1R inv ag -24%, BRCA1 expr act -53% and GLP-1R agonist 1%.
